# Measured values reported in the supplement of paper PMC10849652.
# About 7,900 targets were measured; listed, in parts, are those with a hit and a random draw of the rest. About 0.6% of all pairs of compound and target were hits. A number with no mark means an inactive call.
# Assays:
# Assay in all cases: log2 fold change, soluble protein after heating vs DMSO (PISA); higher = thermal stabilisation; K562 cells, 10 uM, 30 min; active = over 0.2 and 3.5 SD of the protein, either way, in both replicates (recomputed)
# [1] = compound: CC1=C(C=C(C=C1)NC(=O)C2=CC(=CC=C2)C(C)(C)C#N)NC3=CC4=C(C=C3)N=CN(C4=O)C
# In short: (§1)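 Quantification of soluble protein used TMTpro 16plex LC-MS/MS, with channel sums equalised. Samples were the supernatant after 21,000xg for 90 min of pooled aliquots from K562 cells (2×10^6 cells/mL) treated with 10 μM compound for 30 min, heated for 3 min over 48°C-58°C, and extracted in PBS with 0.5% NP-40 at 4°C. Values, from duplicates, describe thermal stability against control samples on a log2 fold-change scale.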
# [2] = compound: CC1=C(C=C(C=C1)NC(=O)C2=CC(=CC=C2)N(C)C)NC(=O)C3=CC=C(C=C3)O
# In short: as §1
# [3] = compound: CC1=CC=C(C=C1)SC2=C3C=C(SC3=CN=C2)C(=O)N
# In short: as §1
# [4] = compound: CC1=NC(=CC=C1)C2=C(N=C(N2)C(C)(C)C)C3=CC4=NC=CN=C4C=C3
# In short: as §1
# [5] = compound: CCCCN(Cc1ccc(C(=O)NO)cc1)C(=O)Nc1ccccc1 [Nexturastat A]
# In short: as §1
# [6] = compound: CCCS(=O)(=O)Nc1ccc(F)c(C(=O)c2c[nH]c3ncc(-c4ccc(Cl)cc4)cc23)c1F [vemurafenib]
# In short: as §1
# [7] = compound: CCCS(=O)(=O)Nc1ccc(F)c(C(=O)c2c[nH]c3ncc(Cl)cc23)c1F
# In short: as §1
# [8] = compound: CCCc1cc(C)[nH]c(=O)c1CNC(=O)c1cc(-c2ccnc(N3CCN(C)CC3)c2)cc2c1cnn2C(C)C
# In short: as §1
# [9] = compound: CCN(CC)Cc1ccc2cc(COC(=O)Nc3ccc(C(=O)NO)cc3)ccc2c1 [givinostat]
# In short: as §1
# [10] = compound: CCN(CCCOc1ccc2c(Nc3cc(CC(=O)Nc4cccc(F)c4)[nH]n3)ncnc2c1)CCOP(=O)(O)O [barasertib]
# In short: as §1
# [11] = compound: CC[C@@H]1C(=O)N(C)c2cnc(Nc3ccc(C(=O)NC4CCN(C)CC4)cc3OC)nc2N1C1CCCC1
# In short: as §1
# [12] = compound: CC[C@@H]1C(=O)N(C)c2cnc(Nc3ccc(C(=O)N[C@H]4CC[C@H](N5CCN(CC6CC6)CC5)CC4)cc3OC)nc2N1C(C)C [volasertib]
# In short: as §1
# [13] = compound: CC[C@H](C)N1C=C(C2=C(C=C(C=C21)C3=CN=C(C=C3)N4CCNCC4)C(=O)NCC5=C(C=C(NC5=O)C)C)C
# In short: as §1
# [14] = compound: CC[C@H](C)[C@@H](C(=O)N[C@@H]([C@@H](C)O)C(=O)N[C@@H](CC(C)C)C(=O)[C@]1(CO1)C)NC(=O)[C@H]([C@@H](C)CC)N(C)C(=O)C [epoxomicin]
# In short: as §1
# [15] = compound: CCn1c(C(=O)N(C2CC2)C2CC2)cc2c3c(ncn3C)c(Nc3cc(C)n(C)n3)nc21
# In short: as §1
# [16] = compound: CCn1cc(-c2ccnc3[nH]c(-c4cccc(CN(C)C)c4)cc23)c(-c2ccc(NC(=O)N(C)C)cc2)n1
# In short: as §1
# [17] = compound: CN(C)CC(=O)Nc1ccc2[nH]c(=O)c3ccccc3c2c1
# In short: as §1
# [18] = compound: CN(CCOC1=CC=C(C=C1)C[C@H]2C(=O)NC(=O)S2)C3=CC=CC=N3 (racemic) [rosiglitazone]
# In short: as §1
# [19] = compound: CN1C2=C(C3=C1C(=O)N(N=C3)CC4=CC(=CC=C4)N)SC(=C2)S(=O)C
# In short: as §1
# [20] = compound: CN1CCC(CNc2ccc3ncc(-c4cccc(OC(F)(F)F)c4)n3n2)CC1
# In short: as §1
# UniProt Q9UK58, sequence (Q9UK58 whole entry, looked up): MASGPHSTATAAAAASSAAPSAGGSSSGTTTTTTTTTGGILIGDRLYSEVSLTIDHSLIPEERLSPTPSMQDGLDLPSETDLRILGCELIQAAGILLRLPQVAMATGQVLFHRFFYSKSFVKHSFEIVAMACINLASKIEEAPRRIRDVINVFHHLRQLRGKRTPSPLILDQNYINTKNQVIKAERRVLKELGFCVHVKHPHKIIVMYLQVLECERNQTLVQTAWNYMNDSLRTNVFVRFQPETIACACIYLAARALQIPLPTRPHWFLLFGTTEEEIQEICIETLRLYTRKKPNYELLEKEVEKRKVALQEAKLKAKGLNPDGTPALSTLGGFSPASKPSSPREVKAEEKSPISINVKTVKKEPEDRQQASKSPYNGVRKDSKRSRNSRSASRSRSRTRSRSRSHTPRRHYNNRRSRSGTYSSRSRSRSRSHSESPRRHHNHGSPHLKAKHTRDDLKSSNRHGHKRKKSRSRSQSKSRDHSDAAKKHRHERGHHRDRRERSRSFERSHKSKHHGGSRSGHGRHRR
# UniProt Q96JM3, sequence (Q96JM3 whole entry, looked up): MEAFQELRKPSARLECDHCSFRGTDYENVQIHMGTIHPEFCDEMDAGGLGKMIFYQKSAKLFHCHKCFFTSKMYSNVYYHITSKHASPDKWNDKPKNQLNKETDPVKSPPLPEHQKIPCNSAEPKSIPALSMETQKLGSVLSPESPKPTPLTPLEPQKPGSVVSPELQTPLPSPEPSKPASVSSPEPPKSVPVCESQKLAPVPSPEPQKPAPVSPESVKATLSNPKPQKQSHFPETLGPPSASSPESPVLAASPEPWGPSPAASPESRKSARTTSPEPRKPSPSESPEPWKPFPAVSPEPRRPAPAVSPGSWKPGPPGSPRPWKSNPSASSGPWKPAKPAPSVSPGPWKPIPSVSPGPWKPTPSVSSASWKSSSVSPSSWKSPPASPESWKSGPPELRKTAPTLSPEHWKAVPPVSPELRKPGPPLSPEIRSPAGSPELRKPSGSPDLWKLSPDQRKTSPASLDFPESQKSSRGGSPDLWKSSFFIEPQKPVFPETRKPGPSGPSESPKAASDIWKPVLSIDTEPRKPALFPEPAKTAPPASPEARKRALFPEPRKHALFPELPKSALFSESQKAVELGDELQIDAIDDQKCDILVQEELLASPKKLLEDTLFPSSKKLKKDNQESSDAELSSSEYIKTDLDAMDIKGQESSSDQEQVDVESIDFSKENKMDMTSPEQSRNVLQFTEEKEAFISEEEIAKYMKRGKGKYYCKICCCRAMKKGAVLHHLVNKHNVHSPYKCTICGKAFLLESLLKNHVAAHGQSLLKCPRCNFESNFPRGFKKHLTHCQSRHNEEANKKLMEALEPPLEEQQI
# UniProt P60033, sequence (P60033 whole entry, looked up): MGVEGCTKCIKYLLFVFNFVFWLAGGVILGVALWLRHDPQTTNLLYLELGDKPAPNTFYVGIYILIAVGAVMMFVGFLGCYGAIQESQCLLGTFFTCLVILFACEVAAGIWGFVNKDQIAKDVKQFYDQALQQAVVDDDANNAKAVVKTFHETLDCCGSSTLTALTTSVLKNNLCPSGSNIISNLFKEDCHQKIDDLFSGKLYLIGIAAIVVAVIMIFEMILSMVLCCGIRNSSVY
# UniProt Q9Y646, sequence (Q9Y646 whole entry, looked up): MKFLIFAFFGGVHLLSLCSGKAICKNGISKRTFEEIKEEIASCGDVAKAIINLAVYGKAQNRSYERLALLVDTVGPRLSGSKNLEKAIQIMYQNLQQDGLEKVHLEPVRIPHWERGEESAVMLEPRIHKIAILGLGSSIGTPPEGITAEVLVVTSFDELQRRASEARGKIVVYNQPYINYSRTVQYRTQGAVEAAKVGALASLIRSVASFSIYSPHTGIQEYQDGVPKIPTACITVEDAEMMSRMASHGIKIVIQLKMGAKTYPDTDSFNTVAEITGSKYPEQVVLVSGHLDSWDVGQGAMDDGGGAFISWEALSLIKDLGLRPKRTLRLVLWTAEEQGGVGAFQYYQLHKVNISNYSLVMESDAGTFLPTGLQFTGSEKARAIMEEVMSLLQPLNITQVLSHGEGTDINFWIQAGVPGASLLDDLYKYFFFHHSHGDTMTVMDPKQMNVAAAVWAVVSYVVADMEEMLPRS
# UniProt Q8N4S0, sequence (Q8N4S0 whole entry, looked up): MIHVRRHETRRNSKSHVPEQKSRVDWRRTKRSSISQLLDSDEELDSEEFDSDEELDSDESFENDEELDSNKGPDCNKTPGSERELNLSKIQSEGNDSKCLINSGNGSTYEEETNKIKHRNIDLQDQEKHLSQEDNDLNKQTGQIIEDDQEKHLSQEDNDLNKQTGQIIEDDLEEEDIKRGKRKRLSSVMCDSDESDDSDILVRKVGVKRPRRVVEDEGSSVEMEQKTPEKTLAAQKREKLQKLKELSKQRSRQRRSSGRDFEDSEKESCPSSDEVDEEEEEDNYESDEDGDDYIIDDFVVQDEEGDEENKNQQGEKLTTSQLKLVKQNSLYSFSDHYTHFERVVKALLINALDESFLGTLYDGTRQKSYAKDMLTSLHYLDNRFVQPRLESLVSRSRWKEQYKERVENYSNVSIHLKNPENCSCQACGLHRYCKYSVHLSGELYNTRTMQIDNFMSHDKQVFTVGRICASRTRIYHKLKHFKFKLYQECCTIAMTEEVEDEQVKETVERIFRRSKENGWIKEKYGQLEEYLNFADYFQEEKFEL
# UniProt P55210, sequence (P55210 whole entry, looked up): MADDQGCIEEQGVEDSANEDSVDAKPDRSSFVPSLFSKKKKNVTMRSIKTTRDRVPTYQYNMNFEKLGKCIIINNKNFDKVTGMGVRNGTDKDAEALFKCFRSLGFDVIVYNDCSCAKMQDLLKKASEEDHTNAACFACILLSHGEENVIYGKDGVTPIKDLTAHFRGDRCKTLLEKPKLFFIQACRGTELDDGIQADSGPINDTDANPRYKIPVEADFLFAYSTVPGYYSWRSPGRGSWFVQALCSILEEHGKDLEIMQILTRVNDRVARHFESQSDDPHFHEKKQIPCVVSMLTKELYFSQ
# UniProt P08962, sequence (P08962 whole entry, looked up): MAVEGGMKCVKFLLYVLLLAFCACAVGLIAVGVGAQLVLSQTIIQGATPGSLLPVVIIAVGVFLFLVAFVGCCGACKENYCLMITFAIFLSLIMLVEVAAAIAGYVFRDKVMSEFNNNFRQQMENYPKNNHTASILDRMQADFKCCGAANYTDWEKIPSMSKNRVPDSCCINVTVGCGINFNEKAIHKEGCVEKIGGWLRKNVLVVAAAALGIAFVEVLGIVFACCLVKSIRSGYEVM
# UniProt Q96GV9, sequence (Q96GV9 whole entry, looked up): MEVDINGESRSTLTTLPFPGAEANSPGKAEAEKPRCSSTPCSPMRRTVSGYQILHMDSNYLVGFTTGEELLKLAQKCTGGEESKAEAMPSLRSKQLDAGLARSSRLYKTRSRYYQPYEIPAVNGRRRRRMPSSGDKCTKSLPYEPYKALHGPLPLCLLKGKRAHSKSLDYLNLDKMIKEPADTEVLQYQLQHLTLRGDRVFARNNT
# UniProt Q13286, sequence (Q13286 whole entry, looked up): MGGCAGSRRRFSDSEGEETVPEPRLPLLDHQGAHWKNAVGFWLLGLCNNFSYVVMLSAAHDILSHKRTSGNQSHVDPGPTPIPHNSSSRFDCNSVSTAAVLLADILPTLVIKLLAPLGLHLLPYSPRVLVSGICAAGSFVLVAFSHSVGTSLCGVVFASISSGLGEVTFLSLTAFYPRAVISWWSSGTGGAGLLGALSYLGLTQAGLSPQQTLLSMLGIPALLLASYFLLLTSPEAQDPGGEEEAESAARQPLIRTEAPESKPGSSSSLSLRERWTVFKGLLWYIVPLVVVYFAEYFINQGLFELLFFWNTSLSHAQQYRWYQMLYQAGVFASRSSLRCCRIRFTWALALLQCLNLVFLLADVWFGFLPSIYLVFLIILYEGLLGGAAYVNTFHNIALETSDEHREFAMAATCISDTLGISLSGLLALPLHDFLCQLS
# UniProt Q96GQ5, sequence (Q96GQ5 whole entry, looked up): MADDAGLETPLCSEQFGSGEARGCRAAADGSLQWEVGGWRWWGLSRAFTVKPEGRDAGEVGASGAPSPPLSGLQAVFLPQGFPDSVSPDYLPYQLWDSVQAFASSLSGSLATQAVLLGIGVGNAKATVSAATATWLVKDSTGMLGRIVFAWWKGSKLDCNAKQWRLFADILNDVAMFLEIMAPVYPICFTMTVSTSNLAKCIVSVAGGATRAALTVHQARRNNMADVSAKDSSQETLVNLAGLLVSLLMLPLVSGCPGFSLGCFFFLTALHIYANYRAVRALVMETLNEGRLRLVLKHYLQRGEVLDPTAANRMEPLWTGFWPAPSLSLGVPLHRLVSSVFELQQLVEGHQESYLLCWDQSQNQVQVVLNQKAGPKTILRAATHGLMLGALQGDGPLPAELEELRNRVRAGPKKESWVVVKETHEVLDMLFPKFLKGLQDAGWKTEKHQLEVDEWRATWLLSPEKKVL
# UniProt Q9UJA2, sequence (Q9UJA2 whole entry, looked up): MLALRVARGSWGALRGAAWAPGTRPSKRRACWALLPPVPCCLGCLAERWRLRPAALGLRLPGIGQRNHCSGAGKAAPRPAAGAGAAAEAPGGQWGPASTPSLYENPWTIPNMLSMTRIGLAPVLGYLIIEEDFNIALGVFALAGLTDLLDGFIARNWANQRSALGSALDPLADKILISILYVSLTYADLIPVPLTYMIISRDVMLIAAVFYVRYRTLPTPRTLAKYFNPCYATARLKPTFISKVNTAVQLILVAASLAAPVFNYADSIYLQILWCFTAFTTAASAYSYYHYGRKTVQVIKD
# UniProt Q15417, sequence (Q15417 whole entry, looked up): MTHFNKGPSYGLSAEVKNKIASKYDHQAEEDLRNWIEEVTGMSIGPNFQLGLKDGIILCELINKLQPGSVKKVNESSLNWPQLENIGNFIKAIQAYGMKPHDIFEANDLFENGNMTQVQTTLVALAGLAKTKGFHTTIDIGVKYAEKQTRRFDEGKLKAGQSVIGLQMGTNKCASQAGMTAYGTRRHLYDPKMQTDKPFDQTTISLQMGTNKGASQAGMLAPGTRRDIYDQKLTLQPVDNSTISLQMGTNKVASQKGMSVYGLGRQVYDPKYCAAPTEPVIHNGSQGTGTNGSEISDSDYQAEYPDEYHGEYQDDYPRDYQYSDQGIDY
Target,log2 fold change [1],log2 fold change [2],log2 fold change [3],log2 fold change [4],log2 fold change [5],log2 fold change [6],log2 fold change [7],log2 fold change [8],log2 fold change [9],log2 fold change [10],log2 fold change [11],log2 fold change [12],log2 fold change [13],log2 fold change [14],log2 fold change [15],log2 fold change [16],log2 fold change [17],log2 fold change [18],log2 fold change [19],log2 fold change [20]
CDKN2AIP (UniProt Q9NXV6),0.046,-0.01,-0.076,0.008,0.052,0.043,-0.053,0.023,0.012,-0.017,0.096,0.057,-0.001,0.095,-0.017,0.008,0.046,0.025,0.03,0.094
CD63 (UniProt P08962),-0.007,0.056,0.004,0.009,-0.072,0.064,-0.007,-0.125,0.096,-0.025,-0.013,0.048,-0.013,-0.019,0.017,0.06,0.01,0.04,0.012,0.018
CDC123 (UniProt O75794),-0.033,0.006,0.043,0.048,0.013,0.011,0.02,0.038,-0.01,0.028,0.06,-0.002,0.07,0.137,-0.012,-0.021,0.015,0.034,-0.009,-0.1
CD81 (UniProt P60033),0.039,0.112,0.069,0.054,-0.027,0.156,-0.08,-0.06,0.016,-0.008,0.393 (active),0.193,-0.06,0.013,0.058,-0.226,0.098,0.013,-0.139,0.145
COPS4 (UniProt Q9BT78),-0.001,-0.019,0.019,0.033,-0.062,0.049,0.071,-0.037,-0.025,-0.002,-0.045,-0.007,0.013,0.047,0.001,-0.022,0.023,0.018,-0.092,-0.007
CPQ (UniProt Q9Y646),0.001,0.025,-0.005,-0.005,-0.016,0.043,0.006,0.024,0.011,-0.002,-0.144,-0.27 (active),-0.036,0.062,-0.011,-0.039,-0.021,-0.006,0.032,-0.035
C16orf58 (UniProt Q96GQ5),-0.04,0.001,0.021,0.003,-0.049,-0.007,0.005,-0.075,-0.012,-0.011,-0.055,-0.013,-0.005,0.029,0.015,-0.018,0.006,0.039,-0.037,-0.086
CAMKK2 (UniProt Q96RR4),0.022,0.024,-0.044,-0.009,0.154,0.037,-0.043,0.277,-0.017,0.058,0.374,0.617 (active),0.014,0.211,0.114,-0.093,0.145,0.072,-0.008,0.045
COX20 isoform 2 (UniProt Q5RI15),0.035,-0.041,0.102,0.036,-0.038,-0.036,-0.041,0.069,-0.04,-0.03,-0.019,0.077,-0.01,0,0.004,0.294 (active),-0.038,0.005,0.002,0.081
CHAMP1 (UniProt Q96JM3),-0.003,-0.018,0.005,-0.012,0.011,-0.01,-0.011,-0.003,0.032,0.027,-0.035,-0.357 (active),0.181,0.016,-0.038,-0.095,0.014,0.063,0.038,-0.302
C4A (UniProt P0C0L4),-0.154,0.19,0.111,0.215,-0.008,0.148,-0.02,-0.287,0.001,0.021,-0.147,-0.216,-0.048,-0.316,-0.079,0.197,0,0.154,0.223,-0.32
C5orf30 (UniProt Q96GV9),,,-0.126,,-0.186,,0.103,,,,,0.001,,0.165,,,,,,
CCDC82 (UniProt Q8N4S0),,-0.027,-0.007,-0.103,0.043,0.015,0.055,-0.035,-0.074,0.073,-0.062,-0.349 (active),-0.018,0.143,-0.057,,0.001,0,-0.069,
CARD9 (UniProt Q9H257),,-0.15,,0.052,,,,,-0.106,,,,,,-0.103,,,,,
CNN3 (UniProt Q15417),0.014,,0.064,,0.015,0.034,0.07,-0.018,0.073,0.047,-0.08,-0.368 (active),0.072,0.066,0.005,0.008,0.106,0.058,-0.018,-0.055
CASK (UniProt O14936),,,,-0.091,,,,,-0.06,,,,,,-0.086,,,,0.014,
CLN3 (UniProt Q13286),,0.004,-0.025,-0.093,-0.039,0.147,-0.119,-0.09,0.02,-0.027,-0.003,0.055,-0.038,0.09,-0.008,,-0.001,-0.002,0.074,
CS (UniProt F8VU34),,,,,,,,,,-0.024,-0.093,,,,,,,0.221,,
CRLS1 (UniProt Q9UJA2),0.337 (active),,0.064,-0.014,,0.033,0.117,-0.074,-0.108,,0.029,0.026,0.001,,-0.024,0.052,-0.024,,-0.006,0.09
"CCDC187, A0A1W2PQX5",,-0.105,,,0.003,,,,,,,,0.012,0.085,,-0.03,,,,-0.029
CASP7 isoform 3 (UniProt P55210),,,,,0.255,,,,-0.005,-0.249,0.014,,0.017,0.222,-0.001,-0.569,,0.259,0.032,-0.697
CLN5 (UniProt O75503),0.031,,0.058,0.068,0.012,,0.104,-0.54,-0.17,0.06,,-1.25 (active),-0.001,0.014,0.416,-0.183,,-0.025,0.139,-0.834 (active)
CCNL1 (UniProt Q9UK58),,,,,,,,-0.317,0.156,,,,,,-0.078,,,,,
CPNE5 (UniProt Q9HCH3),,,,,,,,,-0.005,,,,,,0.132,,,,,
